Screening results from PubChem BioAssay.
SMN2 splice enh = SMN2 splice variant enhancement; AID 1458; Potency, µM (series often up to 46.1 µM), without a hit: at the highest dose activity change, positive = activation, usual class: activators; actives 2.8% (n = 210,000); HEK293 SMN2-luciferase splicing reporter, luminescence, 30-36 h; further: % of control where 0% means no effect; nearly all actives have a fitted effect of over 55% in size
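HEK293 cells carry an SMN2 minigene-luciferase reporter in which exon 7 inclusion puts luciferase in frame. Cells were seeded at 2000 cells/well, attached for 10-12 hours, then exposed to compounds for 30-36 hours at 37C before ONE-Glo luminescence.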
FLuc counter = counter-screen for miR-21 project: firefly luciferase inhibitors or activators | Potency, µM (doses to about 57.5 µM), inactives show at the highest dose activity change, negative = inhibition, usual class: inhibitors | actives 6.9% (n = 360,000) | purified FLuc, Km substrates, luminescence inhibition | P08659 | AID 588342;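 further: plate controls were vehicle for no effect and reference inhibitor for full effect; nearly all actives have a fitted effect of over 55% in size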
Target sequence (P08659 whole entry, looked up): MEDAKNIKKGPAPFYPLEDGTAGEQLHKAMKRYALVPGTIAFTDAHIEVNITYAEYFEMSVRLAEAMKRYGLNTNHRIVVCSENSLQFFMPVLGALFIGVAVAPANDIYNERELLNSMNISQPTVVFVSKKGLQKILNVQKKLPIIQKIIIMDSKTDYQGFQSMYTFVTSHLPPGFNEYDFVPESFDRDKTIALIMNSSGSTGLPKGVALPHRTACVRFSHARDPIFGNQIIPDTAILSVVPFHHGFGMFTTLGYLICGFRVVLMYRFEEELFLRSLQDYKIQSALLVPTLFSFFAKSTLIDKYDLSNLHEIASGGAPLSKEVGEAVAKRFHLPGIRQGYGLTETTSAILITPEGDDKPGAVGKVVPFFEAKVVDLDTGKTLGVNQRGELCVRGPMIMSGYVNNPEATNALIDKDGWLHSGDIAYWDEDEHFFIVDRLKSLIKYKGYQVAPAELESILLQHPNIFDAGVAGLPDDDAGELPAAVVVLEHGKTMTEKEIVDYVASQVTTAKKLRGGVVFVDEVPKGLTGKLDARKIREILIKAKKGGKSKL
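Purified P. pyralis luciferase (10nM final) with 10uM D-luciferin and 10uM ATP (Km levels) in 50mM Tris acetate pH 7.5, 10mM Mg acetate, 0.01% Tween-20, 0.05% BSA; qHTS 6-point titration, ~60 µM downward; luminescence read.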
ELG1 genotoxic = induces genotoxicity in HEK293T cells with luciferase-tagged ELG1; HEK293T ELG1-luciferase reporter, luminescence, 16 h; Potency, µM (doses to about 46 µM), without a hit: at the top dose activity change, positive = activation, actives largely listed as activators; actives 1.3% (n = 330,000); further: % of control where 0% means no effect; nearly all actives have a fitted effect of over 60% in size
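Step 1: seed 2,000 HEK293T ELG1-luciferase cells per well. Step 2: add compound or DMSO, incubate 16 hr at 37 °C. Step 3: ONE-Glo, 30 min at room temperature, read luminescence.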
Rab9 promoter act = Rab9 promoter activation | Huh7 Rab9 promoter-luciferase reporter, luminescence, 24 h | Potency, µM (highest dose often 9.22 µM), inactives show at the top dose activation, negative = inhibition, actives largely listed as activators | actives 2.8% (n = 320,000); further: % of control where 0% means no effect; nearly all actives have a fitted effect of over 60% in size
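Huh7 reporter line, Rab9 promoter upstream of luciferase. Compound exposure 24 h at 37 °C in reduced-serum medium with 10% FBS. Read-out: luminescence.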
NPC1 promoter act = activates the NPC1 promoter. Huh7 NPC1 promoter luciferase reporter, 24 h. Potency, µM (series often up to 9.22 µM), without a hit: at the top dose activation, actives largely listed as activators. actives 2.4% (n = 320,000). AID 485313; further: % of control where 0% means no effect; nearly all actives have a fitted effect of over 60% in size
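Compounds in DMSO were transferred onto Huh7 NPC1-luciferase reporter cells pre-incubated 2 h; after 24 h at 37 °C, Amplite reagent was dispensed and luminescence recorded 10 min later.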
The depositor's hits bear a star; ? = inconclusive; . = no result shown; [ ] = dose if it differs, or a comment. This is a sample that favours compounds with a hit; in the whole collection about 7.5% have one here. The call rests on the fitted dose curve; in most records, active means well fitted curve in the direction sought with a large enough effect; inconclusive means small, poorly fitted or top-dose-only effect, or another doubt; inactive means no such curve, though single readings can be large; an effect the other way counts as inactive or inconclusive. Potency means the concentration at half of the fitted maximal effect.

SMILES	SMN2 splice enh	FLuc counter	ELG1 genotoxic	Rab9 promoter act	NPC1 promoter act
Cc1cc(-c2nnc3n2N=C(c2ccccc2)CS3)n[nH]1	.	0%	?	6%	0%
CCc1ccc(-c2nnn(CCC(=O)OC)n2)cc1	-16%	15µM*	5%	-10%	-5%
COC(=O)c1cc(S(=O)(=O)NCCN2CCN(c3ccccc3F)CC2)c[nH]1	.	-3%	0%[9.26 µM]	0%	-1%
COc1ccc(-c2[nH]c(-c3ccc(OC)c(OC)c3)nc2SCC(=O)Nc2ccccc2)cc1	12%	-12%	.	.	.
COc1cccc(/C=N/NC(=O)CC(C)O)c1OC/C=C/c1ccccc1 (centres undefined)	.	-5%	-9%	-3%	-1%
CC(=O)c1cccc(NC(=O)NC2CCCCCCC2)c1	.	17µM*	2%	24%	25%
O=C(Nc1ccc2c(c1)C(=O)N(CC1CCCO1)C2=O)c1ccc(Cl)c(Cl)c1 (centres undefined)	-78%	5.4µM*	14%	-13%	-8%
CC(C)(C)C(=O)Nc1cccc(-c2nc3ccccc3c(=O)o2)c1	-3%	15µM*	11%	?	?
COc1ccccc1C(=O)Nc1nnc(SCC(=O)NCc2ccco2)s1	.	3.4µM*	2.3µM*	2.2µM*	3.2µM*
O=C(Nc1ccc([N+](=O)[O-])cc1)N1CCc2ccccc2C1	.	?	?	?	23%
O=C(COC(=O)c1cc2ccccc2o1)c1ccccc1	-7%	6µM*	?	-2%	-2%
CCC1Oc2ccccc2N(CC(=O)NCCN2CCCC2)C1=O (centres undefined)	.	0%	0%	9%	2%
O=C(Nc1ccc(NC(=O)c2ccco2)nc1)c1ccco1	2.5µM*	4.8µM*	4%	0.32µM*	0.4µM*
Cc1ccc(SCC(=O)NCCN2C(=O)CSC2=O)cc1C	-7%	-5%	2%	11%	12%
CCOC(=O)c1cn(CC)c2c(ccc3ccccc32)c1=O	.	24µM*	12%	19%	22%
COC(=O)c1cc(CN2C(=O)c3ccccc3C2=O)c(O)c([N+](=O)[O-])c1	.	-4%	1%	-1%	0%
COC(=O)c1scc(-c2ccc(C)cc2)c1S(=O)(=O)N1CCN(c2ccc(C(C)=O)cc2)CC1	.	-2%	.	.	.
Cc1cccc(C)c1NC(=O)Cn1c(=O)n(Cc2ccccc2Cl)c(=O)c2cccnc21	15%	0%	.	.	.
COc1ccc(NC(=O)COC(=O)Cn2nnc3ccccc32)cc1	-2%	-10%	0%	0%	-3%
COc1ccc(OCc2cc(C(=O)NCc3nc(C)cs3)no2)c(Cl)c1	.	13µM*	?	?	?
O=[N+]([O-])c1ccccc1S(=O)(=O)Nc1cccc(-c2ccc(N3CCOCC3)nn2)c1	.	2.7µM*	?	?	25%
CCOC(=O)Cc1csc(-n2sc3ccccc3c2=O)n1	-1%	9.5µM*	?	28%	22%
CCCCOc1ccc(CSc2ncn[nH]2)cc1	10%	7.6µM*	14%	?	?
CCn1c(-c2ccco2)nc2ccccc21	9%	19µM*	28%	18%	22%
O=C(/C=C/c1ccco1)Nc1ccc(C(=O)N2CCOCC2)cc1	21%	?	3%	3%	10%
SMILES	SMN2 splice enh	FLuc counter	ELG1 genotoxic	Rab9 promoter act	NPC1 promoter act
Cc1cc(-c2ccc(C(C)C)c(S(=O)(=O)N3CCC(C)CC3)c2)on1	.	-3%	-6%	0%	-4%
COc1ccc(/C=C2/Sc3ccc(C(=O)N4CCc5ccccc5C4)cc3NC2=O)cc1	-2%[1.84 µM]	-23%	-2%	-1%	-1%
C=CCNCc1cccn1-c1sc2c(c1C#N)CCCC2	?	2%	-11%	3%	-5%
COc1ccc(C(=O)NC(=O)COC(=O)c2ccc3ncsc3c2)cc1	5%	-3%	?	22%	-2%
CC1Cc2cc(/C(O)=C3/C(=O)C(=O)N(CCCn4ccnc4)C3c3ccco3)ccc2O1 (centres undefined)	-14%	15µM*	?	2.8µM*	?
COc1ccc(-c2cn(-c3ccc(C)cc3)c(S(=O)(=O)CC(=O)Nc3ccc(F)cc3)n2)cc1	28%	?	.	.	.
Cc1ccccc1CNC(=O)c1ccc2[nH]c(C)c(C)c2c1	.	-16%	.	.	.
Cc1ccc(SCC(=O)Nc2ccccc2C(=O)O)cc1	?	8.5µM*	17%	?	?
CCCc1nc2oc3ccccc3c(=O)c2c(=O)n1-c1ccccc1	.	-9%	?	13%	13%
COc1ccc(/C(N)=N/OC(=O)Cc2cccs2)cc1OC	23%	24µM*	12%	6%	11%
COc1ccc(CNC(=O)CC23CC4CC(CC(C4)C2)C3)cc1	.	-14%	2%	0%	-2%
Cc1ccccc1CNC(=O)C(=O)NCC1OCCCN1S(=O)(=O)c1cccs1 (centres undefined)	.	-1%	1%	-4%	-4%
CCN(CC)c1ccc2cc(-c3nnc(-c4ccccc4)o3)c(=O)oc2c1	11µM*	?	?	?	2.8µM*
CSc1ccc(CC(=O)N2CCC(n3nccc3NC(=O)C3CC3)CC2)cc1	.	?	?	?	3.2µM*
O=C(Cc1ccc(F)cc1)Nc1cccc(-c2ccc3nncn3n2)c1	-13%	3%	-5%	-3%	-5%
CC1CCc2c(sc3ncn(CC(=O)N=Nc4c(O)[nH]c5ccccc45)c(=O)c23)C1 (centres undefined)	.	0%	-2%	-6%	-3%
Nc1ccc2oc3ccccc3c2c1	11µM*	?	22%	?	?
Cc1ccc2oc(C(=O)NC3CCS(=O)(=O)C3)c(C)c2c1 (centres undefined)	.	-16%	17%	14%	17%
CN(C)c1ccc(/C=C(\C#N)c2nc3ccccc3c(=O)[nH]2)cc1	-3%	0.3µM*	.	.	.
COc1ccc(C)cc1S(=O)(=O)NCC(c1ccc(N(C)C)cc1)N1CCc2ccccc21 (centres undefined)	.	-3%	.	.	.
O=C(Nc1cccc(C(=O)N2CCN(c3cccc(Cl)c3)CC2)c1)c1nsc2ccccc12	.	2.7µM*	.	.	.
O=C(Cn1cnc2c(cnn2-c2ccccc2)c1=O)Nc1cc(S(=O)(=O)N2CCOCC2)ccc1Cl	-37%	-28%	-5%	-2%	-1%
O=C(NNc1ncnc2ccccc12)c1cccc(Cl)c1	.	2.7µM*	?	1.8µM*	?
Cc1cccc(C)c1N=Nc1c(C)cc(O)cc1C	.	-2%	?	0%	-10%
Cc1ccc(-c2nc3[nH]c(=O)cc(NC(=O)C(C)C)n3n2)cc1	.	-2%	0%	-6%	1%
COc1ccc(/C=N/Nc2ncnc(Cl)c2N)cc1OC	23%	21µM*	10%	2%	2%
Oc1[nH]c2ccccc2c1N=Nc1ccccc1	.	6µM*	?	?	4%
COc1ccc(Nc2cccccc2=O)cc1	2%	?	3%	22%	29%
